According to the supplement of paper PMC6555819:

Experiments:
Experiment in all cases: PBM binding z-score (relative to random genomic background probes); higher = stronger binding; sequences stand for … in GC…GCGATTGACAGCGTAGAATGAAGG
[1] = test system: PPARg:RXRa DBDmut IVT, anti-RXR (DBD mutation: RXRa K156A/R161A, NR concentration 270 nM, RXRa partner concentration 90 nM)
Outline: (§1)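 Antibodies against each partner of ligand-free nuclear receptor dimers (one per run) detected binding on custom Agilent 4×180K protein-binding microarrays after 1 h incubation. The double-stranded probes had 34-nt variable regions carrying direct-repeat seeds, single-nucleotide variants, half-site ablations and random human genomic background sequences. Binding z-scores, from regression-normalized fluorescence, use the random background probes as reference.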

[2] = test system: PPARg:RXRa IVT, anti-PPARg (NR concentration 270 nM, RXRa partner concentration 90 nM)
Outline: as §1

[3] = test system: PPARg DBDmut:RXRa IVT, anti-PPARg (DBD mutation: PPARg1 K132A/R137A, NR concentration 270 nM, RXRa partner concentration 90 nM)
Outline: as §1

[4] = test system: PPARg DBDmut IVT, anti-PPARg (DBD mutation: PPARg1 K132A/R137A, NR concentration 270 nM)
Outline: as §1

[5] = test system: PPARg homodimer (NR concentration 180 nM)
Outline: as §1

[6] = test system: PXR:RXRa (NR concentration 270 nM, RXRa partner concentration 90 nM)
Outline: as §1

[7] = test system: PXR homodimer (NR concentration 270 nM)
Outline: as §1

[8] = test system: RARa:RXR (NR concentration 270 nM, RXRa partner concentration 90 nM)
Outline: as §1

[9] = test system: RARa homodimer (NR concentration 270 nM)
Outline: as §1

[10] = test system: RARb:RXRa (NR concentration 270 nM, RXRa partner concentration 90 nM)
Outline: as §1

[11] = test system: RARb homodimer (NR concentration 270 nM)
Outline: as §1

[12] = test system: RARg homodimer (NR concentration 270 nM)
Outline: as §1

[13] = test system: RXRa DBDmut IVT, anti-RXR (DBD mutation: RXRa K156A/R161A, NR concentration 90 nM)
Outline: as §1

[14] = test system: RXRa homodimer (NR concentration 180 nM)
Outline: as §1

[15] = test system: THRa:RXRa (NR concentration 90 nM, RXRa partner concentration 90 nM)
Outline: as §1

[16] = test system: THRa homodimer (NR concentration 90 nM)
Outline: as §1

[17] = test system: VDR homodimer (NR concentration 270 nM)
Outline: as §1

[18] = test system: RARg:RXRa (NR concentration 270 nM, RXRa partner concentration 90 nM)
Outline: as §1

[19] = test system: VDR:RXRa (NR concentration 270 nM, RXRa partner concentration 90 nM)
Outline: as §1

Sequence | PBM binding z-score [1] | PBM binding z-score [2] | PBM binding z-score [3] | PBM binding z-score [4] | PBM binding z-score [5] | PBM binding z-score [6] | PBM binding z-score [7] | PBM binding z-score [8] | PBM binding z-score [9] | PBM binding z-score [10] | PBM binding z-score [11] | PBM binding z-score [12] | PBM binding z-score [13] | PBM binding z-score [14] | PBM binding z-score [15] | PBM binding z-score [16] | PBM binding z-score [17] | PBM binding z-score [18] | PBM binding z-score [19]
TCTGCTAGGTCAGGTGGTCAGCTAACGAGCTGCC | 2.43 | 2.96 | -0.185 | -0.486 | -0.444 | 0.451 | -0.687 | 1.18 | -1.1 | 3.38 | 2.83 | 3.58 | 0.176 | 1.66 | 1.77 | 0.331 | -0.539 | – | –
TCTGCTTGGTCAACGATGGTCAGCTAATCTGCTA | 0.689 | 0.425 | 0.225 | -0.53 | -0.633 | -0.0602 | -0.841 | 0.401 | -1.62 | 1.17 | 0.448 | 0.624 | -0.0435 | 0.237 | 0.139 | -1.13 | -1.09 | – | –
TGTCAAAGTTCTAAGGTAACGTAAGTATCCACAC | -0.558 | 1.37 | 1.07 | 0.895 | 0.299 | 0.23 | 0.0534 | 1.09 | 0.0558 | 0.779 | 0.168 | 0.585 | -0.0657 | – | 2.88 | 2.43 | -0.114 | – | –
CAAACTAGGTCAAGAGGTCAAACTCCGCTTCCCG | 8.21 | 8.74 | 4.72 | 2.13 | 6.57 | 6.37 | 4.12 | 8.15 | 2.88 | 5.41 | 5.81 | 7.93 | 3.21 | 8.2 | 4.49 | 2.71 | 5.63 | – | –
TATCCTAGGTCAGATCGGGCCAGTATACGCTATA | 2.51 | 3.41 | 1.32 | 1.4 | 1.11 | 1.82 | 0.14 | 1.8 | 0.0561 | 3.33 | 2.53 | 3.86 | 0.36 | 2.21 | 4.25 | 0.858 | 0.237 | – | –
CCTCGGAGGACAACAGGATGTCAGAGCTGCCAGA | 0.0272 | -0.669 | -0.339 | -1.74 | -0.00372 | -0.729 | -0.378 | -0.712 | -0.0154 | 1.13 | 0.537 | 1.19 | -0.233 | -0.144 | 0.449 | -0.131 | -0.662 | – | –
TCTCGGAGGACACGAAAGGTCAGTGCTCGACATC | 1.47 | 1.67 | -0.413 | -0.365 | 3.45 | 3.79 | 0.68 | 4.07 | 1.12 | 4.13 | 4.96 | 5.21 | 1.23 | 3.34 | 3.49 | 1.51 | 1.24 | – | –
GATACAGGGTGAAGGCCAGAGTACGCGTATTGAT | 0.737 | 1.34 | -0.37 | -0.0968 | -0.218 | -0.324 | -0.0784 | -0.132 | -0.36 | 0.882 | 0.673 | 0.704 | -0.695 | 0.721 | – | -0.473 | -0.248 | – | –
CCTTACGGGTCTAGGTTATAGCACGGGTGGTACG | -0.763 | 0.098 | -1.1 | -0.738 | -0.385 | -0.387 | -0.0571 | 0.0446 | -0.0691 | 0.467 | 0.113 | 0.0918 | -1.08 | – | 0.109 | 0.173 | -0.202 | – | –
TGGCCTAGGTCATGGGCCAGTATACCACGCGAAC | 0.46 | 2.6 | 0.17 | -0.783 | 0.937 | 1.04 | -0.935 | 2.31 | -0.155 | 3.82 | 2.96 | 5.07 | -0.28 | 3.6 | 2.83 | 0.639 | -0.0403 | – | –
CCAACTAGGTCATTGACAGGACAGTGAATAGTAA | 7.67 | 7.49 | 1.99 | 0.953 | 1.89 | 1.68 | 0.805 | 2.23 | 1.58 | 3.77 | 2.83 | 4.34 | 2.47 | 2.61 | 2.88 | 1.31 | 1.64 | – | –
ATATGAAGGTTATCGGGTCATTCAGTTTGCGCAT | 3.47 | 4.42 | 1.16 | 1.48 | 2.47 | 3.93 | 8.15 | 4.44 | 0.435 | – | 3.17 | 2.89 | 2.04 | 4.02 | 3.38 | 2.69 | 4.06 | 4 | 5.41
CCTACTGGGCCAAAGGTCCTTGATTCCAATGCTC | 5.03 | 5.07 | -0.487 | -1.06 | 0.826 | -0.225 | -0.792 | 0.089 | -0.831 | – | 0.379 | -0.124 | -0.459 | 0.121 | -0.00931 | -0.139 | -0.217 | 0.102 | -0.303
CAACCTAGGTCACCGGAAGGTCAAAGTCCGCATG | 4.96 | 5.75 | 0.0174 | 0.904 | 8.27 | 6.29 | 2.96 | 7.58 | 5.02 | 5.39 | 5.77 | 8.03 | 2.46 | 7.71 | 4.63 | 3.03 | 4.09 | – | –
GCTGCTAGGTCAGGATGGTCAGCTAACGGGTACG | 2.74 | 3.02 | -0.328 | -0.66 | 0.599 | 0.108 | -0.722 | 0.555 | -0.167 | – | 2.65 | 3.23 | 0.0831 | 1.18 | 1.7 | 0.189 | 0.124 | 2.65 | 0.56
TAGCCTAGGTCAGATCGGGCGAGTATACGCTATA | 0.488 | 1.31 | -0.335 | -0.507 | 0.138 | 0.314 | -0.678 | 0.971 | -1.26 | – | 2.27 | 3.68 | -0.51 | 1.44 | 3.15 | -0.0987 | -0.405 | 2.7 | 0.506
